Tests used:
Assay in all cases: PBM binding z-score (relative to random genomic background probes); higher = stronger binding; sequences stand for … in GC…GCGATTGACAGCGTAGAATGAAGG
[1] = system: PPARg:RXRa DBDmut IVT, anti-RXR (DBD mutation: RXRa K156A/R161A, NR concentration 270 nM, RXRa partner concentration 90 nM)
Procedure, shortened: (§1)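 Binding z-scores were set against random background probes. The data came from custom Agilent 4×180K protein-binding microarrays carrying double-stranded probes with 34-nt variable regions, incubated 1 h with ligand-free nuclear receptor dimers. Partner-specific antibodies detected binding, and scanned fluorescence was regression-normalized.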

[2] = system: PPARg:RXRa IVT, anti-PPARg (NR concentration 270 nM, RXRa partner concentration 90 nM)
Procedure, shortened: as §1

[3] = system: PPARg DBDmut:RXRa IVT, anti-PPARg (DBD mutation: PPARg1 K132A/R137A, NR concentration 270 nM, RXRa partner concentration 90 nM)
Procedure, shortened: as §1

[4] = system: PPARg DBDmut IVT, anti-PPARg (DBD mutation: PPARg1 K132A/R137A, NR concentration 270 nM)
Procedure, shortened: as §1

[5] = system: PPARg homodimer (NR concentration 180 nM)
Procedure, shortened: as §1

[6] = system: PXR:RXRa (NR concentration 270 nM, RXRa partner concentration 90 nM)
Procedure, shortened: as §1

[7] = system: PXR homodimer (NR concentration 270 nM)
Procedure, shortened: as §1

[8] = system: RARa:RXR (NR concentration 270 nM, RXRa partner concentration 90 nM)
Procedure, shortened: as §1

[9] = system: RARa homodimer (NR concentration 270 nM)
Procedure, shortened: as §1

[10] = system: RARb:RXRa (NR concentration 270 nM, RXRa partner concentration 90 nM)
Procedure, shortened: as §1

Sequence | PBM binding z-score [1] | PBM binding z-score [2] | PBM binding z-score [3] | PBM binding z-score [4] | PBM binding z-score [5] | PBM binding z-score [6] | PBM binding z-score [7] | PBM binding z-score [8] | PBM binding z-score [9] | PBM binding z-score [10]
AGAATGAGGTTAGCAAAGATCAGGGAAACGCTTG | 2.18 | 1.55 | 0.688 | 0.613 | -0.323 | 0.442 | -0.147 | 0.623 | 0.53 | 1.46
TCTAGTTGGTCGCGGAGGTCACACACGACGGGTA | 1.54 | 2.37 | 0.402 | 0.328 | 2.9 | 4.16 | 1.42 | 4.39 | 1.29 | 3.38
CCTACTGGGCCATTCAGAGGTCACTGATCATATG | 4.42 | 4.67 | 0.462 | 0.235 | 1.87 | 3.96 | 0.772 | 4.08 | 0.335 | 3.37
CAAACTAGGTCAAAGGTCAAAGCCGAGCCAACCA | 8.36 | 8.57 | 2.64 | 1.45 | 4.45 | 6.85 | 1.41 | 9.13 | 2.5 | 5.94
CAAACTAGGTCACGAGGTCAAAGTCCGCTTCCCG | 8.56 | 9.04 | 2.5 | 3.48 | 3.45 | 6.15 | 3.42 | 6.91 | 1.34 | 5.48
TGTCAAAGTTCTAAGGTAACGTAAGTATCCACAC | -0.558 | 1.37 | 1.07 | 0.895 | 0.299 | 0.23 | 0.0534 | 1.09 | 0.0558 | 0.779
TCTAGTTGGTCACGGAGGTCACACGCGACGGGTA | 2.46 | 4.38 | 1.06 | 1.9 | 3.12 | 4.55 | 1.5 | 4.54 | 1.78 | 3.87
GCTGCTAGGTCAGGTTGGTCAGCTAACGGGTACG | 2.95 | 2.05 | -0.747 | -0.959 | 0.974 | 0.333 | -0.532 | 0.458 | -0.285 | 3.33
TTACCAAGGTGAACTGAGGTCGTTGATCCAACTC | 2.89 | 3.47 | 0.972 | 0.996 | 1.32 | 6.12 | 1.94 | 3.7 | -0.75 | 2.43
ATCGAAAGGTCGAGGAGGTGAGTATACACCGTTT | 0.255 | 1.9 | 1.49 | 0.557 | 1.47 | 2.86 | 0.184 | 3.41 | 0.666 | 3.94
TCTAGTTGGTGACGGAGGTCACACACGACGGGTA | 1.77 | 3.08 | 0.76 | 0.756 | 2.31 | 3.78 | 0.917 | 3.78 | 0.681 | 3.36
GGAACTAGGGCAAAGTTGATAGCATCTGTCGACG | 7.94 | 7.8 | 3.88 | 2.6 | 2.98 | -0.217 | -0.423 | 0.0303 | -0.192 | 1.48
CAAACTAGGTCAAGAGGTCAAAGGCCGCTTCCCG | 8.35 | 8.52 | 6.15 | 3 | 8.5 | 6.37 | 2.72 | 8.18 | 4.57 | 5.58
GATTCAGGGTCAGCTAGAGGCCAGAGTATGGAAA | 1.78 | 3.04 | 0.184 | -0.207 | 2.1 | 3.77 | 0.432 | 4.59 | 0.68 | 4.5
ACTAGTTGGTCAGCTGAGGTAACACACAATTCGG | 1.07 | 1.11 | 0.194 | 0.609 | 0.0938 | 0.509 | -0.174 | 1.3 | -0.362 | 1.03
ACTAGTTGGTCAGCTGAGGTCACACACAATTCGG | 1.96 | 3.06 | 0.93 | 1.21 | 2.63 | 5.47 | 2.09 | 4.69 | 2.64 | 3.79
AGTCAAAGTTCAGGACGAGGTAATGTAAAGCACG | -0.319 | 1.45 | -0.174 | 0.146 | 1.53 | 3.18 | 1.4 | 2.5 | 0.661 | 4.23
CCGACTGGGGCAAAGGTTACGATACTCAGTACGA | 4.56 | 6.38 | 0.809 | 0.584 | 4 | 2.51 | -0.536 | 4.39 | -0.413 | 2.57
GCTGCTAGGTCAACTGATGGTCAGCTAGAGCTCG | 4.87 | 3.91 | -0.00234 | 0.522 | 0.71 | 1.55 | -0.557 | 2.21 | 0.274 | 4.28
ACTAGCAGGCCAAAGGTCACTCAAGATTAGTCCG | 2.74 | 5.44 | -0.0674 | 0.109 | 1.96 | 5.11 | 0.886 | 5.72 | 0.747 | 4.81
TCTCGGAGGACACGAAGGTCAAAGCTTTCCAGAG | 1.76 | 1.71 | -0.973 | -1.26 | 1.25 | 3.68 | 2.71 | 3.62 | 0.304 | 3.66
AGTCAAAGTTCAGTAGGTAACGTAAGATTCAGCT | 2.06 | 4.51 | 0.804 | 1.29 | 1.65 | 2.51 | 1.37 | 1.49 | 0.822 | 4.13
CCTACTGGGCCATTGAGAGGTCATTGATCATATG | 4.21 | 3.95 | -0.492 | 0.0836 | 2.14 | 4.37 | 2.03 | 4.26 | 0.245 | 2.82

Source: the supplement of paper PMC6555819
